Assay results reported in PubChem BioAssay AID1159580 (chemical genetic matrix, 2015).
Among all 5,500 compounds or so, about 2,000 (36%) were called active. Roughly 18% stayed inconclusive and do not appear here. No stated cut-off is given here; in the data, active means normalized growth mostly below about 0.91 (no sharp cut-off); inconclusive means no clear call, values can overlap the other calls; inactive means mostly above about 0.92. This is one part of the list.

Assay: chemical genetic growth profiling, strain panel (AID 1159580);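 further: tested at 20 µM; growth read once vehicle control cultures reached saturation at 30 °C; 1 = growth at the plate median or of vehicle wells; lower values mean less growth of the strain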
Conditions: growth OD

Measured: normalized growth

N[C@H](Cc1cc(I)c(Oc2ccc(O)c(I)c2)c(I)c1)C(=O)O
inactive: S. cerevisiae deletion strains, locus YJR075W, strain HOC1, active compounds read low 1 | S. cerevisiae deletion strains, locus YKL009W, strain mrt4, active compounds read low 1.03 | S. cerevisiae deletion strains, locus YKL068W, active compounds read low 0.998 | S. cerevisiae deletion strains, locus YKL085W, strain MDH1 (second series), active compounds read low 0.991 | S. cerevisiae deletion strains, locus YKL085W, strain MDH1, active compounds read low 0.991 | S. cerevisiae deletion strains, locus YKL160W, strain elf1, active compounds read low 0.965 | S. cerevisiae deletion strains, locus YKL190W, strain CNB1, active compounds read low 1.01 | S. cerevisiae deletion strains, locus YKR026C, strain gcn3, active compounds read low 0.999 | S. cerevisiae deletion strains, locus YKR091W, strain srl3, active compounds read low 0.998 | S. cerevisiae deletion strains, locus YLL001W, strain dnm1, active compounds read low 0.989 | S. cerevisiae deletion strains, locus YLL026W, active compounds read low 1 | S. cerevisiae deletion strains, locus YLL041C, strain sdh2, active compounds read low 1 | S. cerevisiae deletion strains, locus YLR027C, strain aat2, active compounds read low 0.968 | S. cerevisiae deletion strains, locus YLR039C, strain RIC1, active compounds read low 0.964 | S. cerevisiae deletion strains, locus YLR058C, strain SHM2, active compounds read low 1.01 | S. cerevisiae deletion strains, locus YLR102C, strain apc9, active compounds read low 0.996 | S. cerevisiae deletion strains, locus YLR113W, strain HOG1, active compounds read low 1.04 | S. cerevisiae deletion strains, locus YLR221C, strain rsa3, active compounds read low 0.945 | S. cerevisiae deletion strains, locus YLR258W, strain gsy2, active compounds read low 0.969 | S. cerevisiae deletion strains, locus YLR262C, strain YPT6 (second series), active compounds read low 0.938 | S. cerevisiae deletion strains, locus YLR262C, strain YPT6, active compounds read low 0.953 | S. cerevisiae deletion strains, locus YLR268W, strain sec22, active compounds read low 0.909 | S. cerevisiae deletion strains, locus YLR320W, strain mms22, active compounds read low 0.941 | S. cerevisiae deletion strains, locus YLR330W, strain CHS5, active compounds read low 1.04 | S. cerevisiae deletion strains, locus YLR342W, strain FKS1 (second series), active compounds read low 0.95 | S. cerevisiae deletion strains, locus YLR342W, strain FKS1, active compounds read low 0.994 | S. cerevisiae deletion strains, locus YLR357W, strain rsc2, active compounds read low 1 | S. cerevisiae deletion strains, locus YLR370C, strain arc18, active compounds read low 0.999 | S. cerevisiae deletion strains, locus YLR371W, strain rom2, active compounds read low 0.989 | S. cerevisiae deletion strains, locus YLR384C, strain iki3, active compounds read low 0.993 | S. cerevisiae deletion strains, locus YML016C, strain PPZ1, active compounds read low 0.997 | S. cerevisiae deletion strains, locus YML032C, strain rad52, active compounds read low 0.989 | S. cerevisiae deletion strains, locus YML120C, strain ndi1, active compounds read low 0.998 | S. cerevisiae deletion strains, locus YML124C, strain tub3, active compounds read low 0.997 | S. cerevisiae deletion strains, locus YMR058W, strain fet3, active compounds read low 0.988 | S. cerevisiae deletion strains, locus YMR078C, strain ctf18, active compounds read low 1.01 | S. cerevisiae deletion strains, locus YMR125W, strain sto1, active compounds read low 0.989 | S. cerevisiae deletion strains, locus YMR129W, active compounds read low 0.999 | S. cerevisiae deletion strains, locus YMR205C, strain PFK2, active compounds read low 0.88 | S. cerevisiae deletion strains, locus YMR223W, strain ubp8, active compounds read low 0.934 | S. cerevisiae deletion strains, locus YMR231W, strain pep5, active compounds read low 0.999 | S. cerevisiae deletion strains, locus YMR263W, strain SAP30, active compounds read low 1 | S. cerevisiae deletion strains, locus YMR307W, strain GAS1, active compounds read low 0.956 | S. cerevisiae deletion strains, locus YNL067W, strain RPL9B, active compounds read low 1.01 | S. cerevisiae deletion strains, locus YNL128W, strain TEP1, active compounds read low 1.01 | S. cerevisiae deletion strains, locus YNL153C, strain GIM3, active compounds read low 0.998 | S. cerevisiae deletion strains, locus YNL183C, strain NPR1, active compounds read low 0.977 | S. cerevisiae deletion strains, locus YNL209W, strain ssb2, active compounds read low 1 | S. cerevisiae deletion strains, locus YNL233W, strain BNI4, active compounds read low 0.961 | S. cerevisiae deletion strains, locus YNL248C, strain rpa49, active compounds read low 0.986 | S. cerevisiae deletion strains, locus YNL250W, strain rad50, active compounds read low 0.988 | S. cerevisiae deletion strains, locus YNL271C, strain bni1, active compounds read low 0.989 | S. cerevisiae deletion strains, locus YNL298W, strain CLA4, active compounds read low 1 | S. cerevisiae deletion strains, locus YNL322C, strain KRE1 (second series), active compounds read low 1.02 | S. cerevisiae deletion strains, locus YNL322C, strain KRE1, active compounds read low 1.01 | S. cerevisiae deletion strains, locus YNR049C, strain mso1, active compounds read low 0.998 | S. cerevisiae deletion strains, locus YNR052C, strain pop2, active compounds read low 0.999 | S. cerevisiae deletion strains, locus YOL006C, strain TOP1, active compounds read low 0.942 | S. cerevisiae deletion strains, locus YOL012C, strain htz1 0.841 | S. cerevisiae deletion strains, locus YOL147C, strain pex11, active compounds read low 1 | S. cerevisiae deletion strains, locus YOR001W, strain rrp6, active compounds read low 1.01 | S. cerevisiae deletion strains, locus YOR061W, strain CKA2, active compounds read low 0.994 | S. cerevisiae deletion strains, locus YOR069W, strain VPS5, active compounds read low 1 | S. cerevisiae deletion strains, locus YOR070C, strain gyp1, active compounds read low 0.992 | S. cerevisiae deletion strains, locus YOR080W, strain dia2, active compounds read low 0.987 | S. cerevisiae deletion strains, locus YOR083W, strain WHI5, active compounds read low 0.965 | S. cerevisiae deletion strains, locus YOR106W, strain vam3, active compounds read low 0.935 | S. cerevisiae deletion strains, locus YOR136W, strain idh2, active compounds read low 0.97 | S. cerevisiae deletion strains, locus YOR144C, strain elg1, active compounds read low 0.994 | S. cerevisiae deletion strains, locus YOR184W, strain ser1, active compounds read low 0.889 | S. cerevisiae deletion strains, locus YOR231W, strain MKK1, active compounds read low 1.03 | S. cerevisiae deletion strains, locus YOR265W, strain rbl2, active compounds read low 0.993 | S. cerevisiae deletion strains, locus YOR270C, strain vph1, active compounds read low 0.953 | S. cerevisiae deletion strains, locus YOR290C, strain snf2, active compounds read low 0.983 | S. cerevisiae deletion strains, locus YOR316C, strain cot1, active compounds read low 1 | S. cerevisiae deletion strains, locus YPL051W, strain arl3, active compounds read low 0.95 | S. cerevisiae deletion strains, locus YPL055C, strain LGE1, active compounds read low 1 | S. cerevisiae deletion strains, locus YPL078C, strain atp4, active compounds read low 0.968 | S. cerevisiae deletion strains, locus YPL106C, strain sse1, active compounds read low 0.96 | S. cerevisiae deletion strains, locus YPL240C, strain hsp82, active compounds read low 0.982 | S. cerevisiae deletion strains, locus YPL241C, strain CIN2, active compounds read low 1.01 | S. cerevisiae deletion strains, locus YPL256C, strain CLN2, active compounds read low 1.05 | S. cerevisiae deletion strains, locus YPR119W, strain clb2, active compounds read low 0.998 | S. cerevisiae deletion strains, locus YPR141C, strain kar3, active compounds read low 1.01 | S. cerevisiae deletion strains, locus YPR167C, strain met16, active compounds read low 1.01 | S. cerevisiae deletion strains, strain wtn01, active compounds read low 0.955 | S. cerevisiae strains, strain wild type, active compounds read low 1
active: S. cerevisiae deletion strains, locus YKR001C, strain vps1, active compounds read low 0.862 | S. cerevisiae deletion strains, locus YLR418C, strain cdc73, active compounds read low 0.77 | S. cerevisiae deletion strains, locus YNL071W, strain lat1, active compounds read low 0.627 | S. cerevisiae deletion strains, locus YNL307C, strain MCK1, active compounds read low 0.613 | S. cerevisiae deletion strains, locus YPR163C, strain tif3, active compounds read low 0.909
